Results taken from paper PMC7862700, “An all-to-all approach to the identification of sequence-specific readers for epigenetic DNA modifications on cytosine”.

What was measured:
Assay in all cases: DAPPL (digital affinity profiling via proximity ligation, sequencing); 10 mM Tris-HCl pH 7.5, 50 mM NaCl, 1 mM DTT, 4% glycerol, room temperature, 30 min; GST-TFs on glutathione beads, 16-mer random dsDNA library, 0.1% formaldehyde crosslink after washing; high values mean tight binding
FLI1 = biological target: T1, FLI1 (Homo sapiens, UniProt Q01543 1-452); settings: protein: recombinant; tags: N-terminal GST; dsDNA, one strand shown
T1 sequence: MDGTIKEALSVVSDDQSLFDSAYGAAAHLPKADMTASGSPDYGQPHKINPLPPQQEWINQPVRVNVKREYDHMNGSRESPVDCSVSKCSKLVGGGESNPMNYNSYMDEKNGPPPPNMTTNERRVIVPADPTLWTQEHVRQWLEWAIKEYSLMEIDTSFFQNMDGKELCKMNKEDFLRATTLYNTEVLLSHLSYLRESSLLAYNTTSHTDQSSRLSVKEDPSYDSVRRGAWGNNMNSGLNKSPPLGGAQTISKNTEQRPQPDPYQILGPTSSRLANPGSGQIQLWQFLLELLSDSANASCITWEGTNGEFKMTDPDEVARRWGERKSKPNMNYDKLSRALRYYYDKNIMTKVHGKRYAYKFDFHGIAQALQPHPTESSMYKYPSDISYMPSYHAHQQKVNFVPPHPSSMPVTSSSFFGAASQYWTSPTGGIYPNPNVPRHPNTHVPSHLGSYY
Procedure, shortened: (§1)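 Pools of DNA-barcoded human transcription factors, expressed in yeast as GST fusions on glutathione beads and combined with a tag-only sample, were incubated with 200 nmole of a 16-mer random double-stranded DNA library. Incubation took 30 min at room temperature in Tris/NaCl/DTT/glycerol buffer and was followed by washing, 0.1% formaldehyde crosslinking, proximity ligation (BsaI/T4 ligase, 1 h, 37 °C), PCR amplification and sequencing on an Illumina NextSeq500. Binding signal is the ratio of a hexamer's read frequency for a factor to its frequency for the tag-only sample.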

ELK1 = biological target: T2, ELK1 (Homo sapiens, UniProt P19419 1-428); settings: protein: recombinant; tags: N-terminal GST; dsDNA, one strand shown
T2 sequence: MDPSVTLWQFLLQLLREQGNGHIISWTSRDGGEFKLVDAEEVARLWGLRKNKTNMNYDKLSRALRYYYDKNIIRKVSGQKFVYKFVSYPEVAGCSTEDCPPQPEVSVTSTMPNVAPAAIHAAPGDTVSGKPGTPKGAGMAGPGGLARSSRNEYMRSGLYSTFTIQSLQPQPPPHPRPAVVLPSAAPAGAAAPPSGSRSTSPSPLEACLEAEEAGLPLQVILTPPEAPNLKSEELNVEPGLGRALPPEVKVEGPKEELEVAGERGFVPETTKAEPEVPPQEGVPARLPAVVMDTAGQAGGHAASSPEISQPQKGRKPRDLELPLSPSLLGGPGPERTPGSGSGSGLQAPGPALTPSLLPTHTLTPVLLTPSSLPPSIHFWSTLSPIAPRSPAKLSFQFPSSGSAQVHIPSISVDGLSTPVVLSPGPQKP
Procedure, shortened: as §1

GABPA = biological target: T3, GABPA (Homo sapiens, UniProt Q06546 1-454); settings: protein: recombinant; tags: N-terminal GST; dsDNA, one strand shown
T3 sequence: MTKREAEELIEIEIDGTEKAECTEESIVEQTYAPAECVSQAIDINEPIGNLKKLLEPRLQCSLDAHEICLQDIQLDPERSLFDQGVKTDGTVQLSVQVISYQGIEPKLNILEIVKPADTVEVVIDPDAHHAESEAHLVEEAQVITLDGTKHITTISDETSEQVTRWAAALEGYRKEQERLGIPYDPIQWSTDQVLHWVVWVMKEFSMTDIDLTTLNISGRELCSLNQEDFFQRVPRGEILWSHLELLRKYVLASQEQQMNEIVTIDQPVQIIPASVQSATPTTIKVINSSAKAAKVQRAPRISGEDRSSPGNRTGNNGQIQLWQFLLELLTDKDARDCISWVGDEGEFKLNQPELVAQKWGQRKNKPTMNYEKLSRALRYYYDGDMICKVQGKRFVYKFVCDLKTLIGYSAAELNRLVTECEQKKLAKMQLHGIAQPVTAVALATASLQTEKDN
Procedure, shortened: as §1

ERG = biological target: T4, ERG (Homo sapiens, UniProt P11308 1-479); settings: protein: recombinant; tags: N-terminal GST; dsDNA, one strand shown
T4 sequence: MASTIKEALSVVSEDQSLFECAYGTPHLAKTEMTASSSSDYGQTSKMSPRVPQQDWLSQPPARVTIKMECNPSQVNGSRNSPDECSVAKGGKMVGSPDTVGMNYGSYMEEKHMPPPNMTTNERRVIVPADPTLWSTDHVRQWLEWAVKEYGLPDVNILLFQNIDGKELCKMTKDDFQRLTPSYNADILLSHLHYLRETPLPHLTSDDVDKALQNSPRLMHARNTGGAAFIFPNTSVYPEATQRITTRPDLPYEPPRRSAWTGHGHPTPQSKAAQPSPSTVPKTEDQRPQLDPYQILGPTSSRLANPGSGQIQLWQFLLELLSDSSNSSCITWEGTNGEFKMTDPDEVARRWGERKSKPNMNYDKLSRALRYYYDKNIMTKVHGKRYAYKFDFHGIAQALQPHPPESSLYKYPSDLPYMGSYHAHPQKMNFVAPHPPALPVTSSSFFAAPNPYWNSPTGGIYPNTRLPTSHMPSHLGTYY
Procedure, shortened: as §1

ELF1 = ELF1 (Homo sapiens, UniProt P32519 1-619); settings: protein: recombinant; tags: N-terminal GST; dsDNA, one strand shown
ELF1, sequence (P32519 whole entry): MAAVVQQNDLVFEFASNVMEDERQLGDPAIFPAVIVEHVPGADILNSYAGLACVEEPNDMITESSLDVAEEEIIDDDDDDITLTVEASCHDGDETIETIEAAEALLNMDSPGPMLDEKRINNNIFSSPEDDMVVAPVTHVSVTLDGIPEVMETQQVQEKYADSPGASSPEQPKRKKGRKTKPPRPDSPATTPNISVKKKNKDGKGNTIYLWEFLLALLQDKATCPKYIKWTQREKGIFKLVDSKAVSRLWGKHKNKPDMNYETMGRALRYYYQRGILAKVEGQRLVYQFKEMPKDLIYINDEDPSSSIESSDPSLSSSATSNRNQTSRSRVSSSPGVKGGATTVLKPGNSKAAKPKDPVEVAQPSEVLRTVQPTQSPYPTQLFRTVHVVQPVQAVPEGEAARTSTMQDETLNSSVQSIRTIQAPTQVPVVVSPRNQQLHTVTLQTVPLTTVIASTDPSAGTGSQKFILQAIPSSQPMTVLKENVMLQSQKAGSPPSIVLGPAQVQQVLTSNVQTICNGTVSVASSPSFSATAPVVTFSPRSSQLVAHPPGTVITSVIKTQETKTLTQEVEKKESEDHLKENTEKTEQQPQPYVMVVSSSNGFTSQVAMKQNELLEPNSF
Procedure, shortened: as §1

EHF = biological target: T5, EHF (Homo sapiens, UniProt Q9NZC4 1-300); settings: protein: recombinant; tags: N-terminal GST; dsDNA, one strand shown
T5 sequence: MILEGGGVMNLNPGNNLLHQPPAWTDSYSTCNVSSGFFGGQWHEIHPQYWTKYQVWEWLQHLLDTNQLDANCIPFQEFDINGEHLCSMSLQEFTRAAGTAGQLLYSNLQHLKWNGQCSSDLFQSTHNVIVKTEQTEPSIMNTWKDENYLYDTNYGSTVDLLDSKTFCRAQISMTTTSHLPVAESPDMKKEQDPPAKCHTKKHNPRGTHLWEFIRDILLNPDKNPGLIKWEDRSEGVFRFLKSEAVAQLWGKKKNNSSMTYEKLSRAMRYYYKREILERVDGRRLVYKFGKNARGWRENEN
Procedure, shortened: as §1

SPI1 = SPI1 (Homo sapiens, UniProt P17947 1-270); settings: protein: recombinant; tags: N-terminal GST; dsDNA, one strand shown
Procedure, shortened: as §1

SPIB = SPIB (Homo sapiens, UniProt Q01892 1-262); settings: protein: recombinant; tags: N-terminal GST; dsDNA, one strand shown
SPIB, sequence (Q01892 whole entry): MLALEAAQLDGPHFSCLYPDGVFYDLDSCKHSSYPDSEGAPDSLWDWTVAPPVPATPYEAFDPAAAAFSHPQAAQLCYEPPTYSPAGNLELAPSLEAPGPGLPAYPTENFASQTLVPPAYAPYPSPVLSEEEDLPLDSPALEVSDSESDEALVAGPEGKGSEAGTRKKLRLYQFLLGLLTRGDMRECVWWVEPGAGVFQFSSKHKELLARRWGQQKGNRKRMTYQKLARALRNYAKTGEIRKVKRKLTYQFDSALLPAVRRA
Procedure, shortened: as §1

ELK3 = biological target: T6, ELK3 (Homo sapiens, UniProt P41970 1-407); settings: protein: recombinant; tags: N-terminal GST; dsDNA, one strand shown
T6 sequence: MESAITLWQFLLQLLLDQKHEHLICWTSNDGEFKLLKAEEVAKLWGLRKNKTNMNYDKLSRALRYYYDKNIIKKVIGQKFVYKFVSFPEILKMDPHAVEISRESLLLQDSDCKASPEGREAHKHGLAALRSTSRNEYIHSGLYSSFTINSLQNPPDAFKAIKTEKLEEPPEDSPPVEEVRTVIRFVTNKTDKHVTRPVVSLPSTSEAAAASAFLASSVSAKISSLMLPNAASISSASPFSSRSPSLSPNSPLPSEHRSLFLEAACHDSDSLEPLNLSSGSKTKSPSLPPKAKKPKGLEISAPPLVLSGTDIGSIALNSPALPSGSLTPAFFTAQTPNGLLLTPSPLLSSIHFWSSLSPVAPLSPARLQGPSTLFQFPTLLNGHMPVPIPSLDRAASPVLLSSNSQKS
Procedure, shortened: as §1

FEV = biological target: T7, FEV (Homo sapiens, UniProt Q99581 1-238); settings: protein: recombinant; tags: N-terminal GST; dsDNA, one strand shown
T7 sequence: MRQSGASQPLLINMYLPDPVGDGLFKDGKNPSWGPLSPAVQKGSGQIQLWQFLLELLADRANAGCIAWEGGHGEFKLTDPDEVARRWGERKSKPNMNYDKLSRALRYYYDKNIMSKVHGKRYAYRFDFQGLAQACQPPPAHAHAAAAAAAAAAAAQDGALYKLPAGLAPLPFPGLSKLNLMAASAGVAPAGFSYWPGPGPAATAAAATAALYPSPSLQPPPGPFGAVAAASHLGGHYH
Procedure, shortened: as §1

ETV5 = ETV5 (Homo sapiens, UniProt P41161 1-510); settings: protein: recombinant; tags: N-terminal GST; dsDNA, one strand shown
ETV5, sequence (P41161 whole entry): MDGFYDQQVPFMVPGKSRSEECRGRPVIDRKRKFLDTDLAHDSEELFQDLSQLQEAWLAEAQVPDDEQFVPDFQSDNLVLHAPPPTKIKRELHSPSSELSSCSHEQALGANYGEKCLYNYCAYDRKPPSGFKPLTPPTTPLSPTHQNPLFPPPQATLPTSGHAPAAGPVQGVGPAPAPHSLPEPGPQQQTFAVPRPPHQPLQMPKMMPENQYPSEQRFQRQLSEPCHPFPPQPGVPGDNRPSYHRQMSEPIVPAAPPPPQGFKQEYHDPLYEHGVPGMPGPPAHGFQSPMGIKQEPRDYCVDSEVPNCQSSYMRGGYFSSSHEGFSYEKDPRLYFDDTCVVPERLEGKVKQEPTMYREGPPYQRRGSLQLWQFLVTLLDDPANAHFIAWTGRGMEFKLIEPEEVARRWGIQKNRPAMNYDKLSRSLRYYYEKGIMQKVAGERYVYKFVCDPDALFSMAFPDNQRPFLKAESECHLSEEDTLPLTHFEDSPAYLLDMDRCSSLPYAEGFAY
Procedure, shortened: as §1

HSF1 = HSF1 (Homo sapiens, UniProt Q00613 1-529); settings: protein: recombinant; tags: N-terminal GST; chain copies: 3; dsDNA, one strand shown
HSF1, sequence (Q00613 whole entry): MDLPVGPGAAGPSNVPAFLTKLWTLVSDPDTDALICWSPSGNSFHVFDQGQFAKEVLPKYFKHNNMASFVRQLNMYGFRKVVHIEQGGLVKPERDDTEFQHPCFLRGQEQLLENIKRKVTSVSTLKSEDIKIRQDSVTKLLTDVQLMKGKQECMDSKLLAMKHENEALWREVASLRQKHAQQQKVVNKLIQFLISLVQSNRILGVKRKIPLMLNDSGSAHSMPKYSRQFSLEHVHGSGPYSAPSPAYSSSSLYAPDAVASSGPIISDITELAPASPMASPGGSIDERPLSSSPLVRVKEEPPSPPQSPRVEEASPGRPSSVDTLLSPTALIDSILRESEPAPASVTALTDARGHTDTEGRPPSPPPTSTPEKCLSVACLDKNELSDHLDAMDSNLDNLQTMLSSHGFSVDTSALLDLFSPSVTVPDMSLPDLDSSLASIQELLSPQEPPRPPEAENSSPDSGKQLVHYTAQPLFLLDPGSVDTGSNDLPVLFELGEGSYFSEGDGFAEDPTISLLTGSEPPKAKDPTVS
Procedure, shortened: as §1

SPIC = biological target: T8, SPIC (Homo sapiens, UniProt Q8N5J4 1-248); settings: protein: recombinant; tags: N-terminal GST; dsDNA, one strand shown
T8 sequence: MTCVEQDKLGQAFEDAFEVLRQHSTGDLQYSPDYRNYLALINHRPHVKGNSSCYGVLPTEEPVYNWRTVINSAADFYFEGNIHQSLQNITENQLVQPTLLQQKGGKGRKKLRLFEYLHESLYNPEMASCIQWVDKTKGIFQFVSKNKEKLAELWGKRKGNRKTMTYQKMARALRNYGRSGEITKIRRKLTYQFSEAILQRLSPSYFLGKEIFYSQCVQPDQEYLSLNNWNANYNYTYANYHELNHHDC
Procedure, shortened: as §1

ELF4 = ELF4 (Homo sapiens, UniProt Q99607 1-663); settings: protein: recombinant; tags: N-terminal GST; dsDNA, one strand shown
ELF4, sequence (Q99607 whole entry): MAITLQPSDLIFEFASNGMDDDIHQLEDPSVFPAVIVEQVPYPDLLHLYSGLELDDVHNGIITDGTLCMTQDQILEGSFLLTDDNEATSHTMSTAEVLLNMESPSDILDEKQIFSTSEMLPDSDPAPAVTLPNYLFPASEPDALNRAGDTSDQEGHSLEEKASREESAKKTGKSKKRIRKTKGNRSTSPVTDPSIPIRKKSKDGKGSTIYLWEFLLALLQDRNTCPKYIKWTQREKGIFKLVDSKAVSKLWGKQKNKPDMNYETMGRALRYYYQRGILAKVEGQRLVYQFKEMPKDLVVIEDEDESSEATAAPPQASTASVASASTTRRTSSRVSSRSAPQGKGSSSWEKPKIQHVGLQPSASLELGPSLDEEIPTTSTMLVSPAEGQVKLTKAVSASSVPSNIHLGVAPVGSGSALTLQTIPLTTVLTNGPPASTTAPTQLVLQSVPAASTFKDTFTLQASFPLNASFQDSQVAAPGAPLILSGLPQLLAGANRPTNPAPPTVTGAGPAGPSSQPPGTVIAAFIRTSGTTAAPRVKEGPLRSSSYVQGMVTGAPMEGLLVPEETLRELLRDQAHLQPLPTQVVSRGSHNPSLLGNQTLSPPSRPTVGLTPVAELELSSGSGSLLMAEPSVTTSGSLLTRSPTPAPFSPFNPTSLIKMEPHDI
Procedure, shortened: as §1

ELK4 = biological target: T9, ELK4 (Homo sapiens, UniProt P28324-2 1-405); settings: protein: recombinant; tags: N-terminal GST; dsDNA, one strand shown
T9 sequence: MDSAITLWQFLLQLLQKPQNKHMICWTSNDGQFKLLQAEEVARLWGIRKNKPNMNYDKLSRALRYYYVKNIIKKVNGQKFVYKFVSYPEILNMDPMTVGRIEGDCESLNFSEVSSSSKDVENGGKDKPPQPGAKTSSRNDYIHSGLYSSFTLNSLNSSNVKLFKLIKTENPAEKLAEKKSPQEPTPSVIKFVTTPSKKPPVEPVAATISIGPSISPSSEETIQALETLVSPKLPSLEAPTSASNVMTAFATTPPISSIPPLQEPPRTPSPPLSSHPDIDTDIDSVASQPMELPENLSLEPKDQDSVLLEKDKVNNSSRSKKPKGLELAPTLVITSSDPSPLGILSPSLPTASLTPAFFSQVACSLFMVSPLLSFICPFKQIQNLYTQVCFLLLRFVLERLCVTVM
Procedure, shortened: as §1

ETV2 = biological target: T10, ETV2 (Homo sapiens, UniProt O00321 1-342); settings: protein: recombinant; tags: N-terminal GST; dsDNA, one strand shown
T10 sequence: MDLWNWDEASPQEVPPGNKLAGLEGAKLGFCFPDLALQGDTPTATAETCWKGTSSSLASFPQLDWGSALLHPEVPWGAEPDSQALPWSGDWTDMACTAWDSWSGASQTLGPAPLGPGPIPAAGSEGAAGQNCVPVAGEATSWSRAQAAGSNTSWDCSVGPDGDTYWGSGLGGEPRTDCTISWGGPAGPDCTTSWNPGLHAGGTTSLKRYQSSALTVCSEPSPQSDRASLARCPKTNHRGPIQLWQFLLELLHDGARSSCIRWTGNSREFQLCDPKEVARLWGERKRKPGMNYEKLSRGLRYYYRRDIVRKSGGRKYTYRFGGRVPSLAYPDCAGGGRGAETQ
Procedure, shortened: as §1

ELF3 = biological target: T11, ELF3 (Homo sapiens, UniProt P78545 1-371); settings: protein: recombinant; tags: N-terminal GST; dsDNA, one strand shown
T11 sequence: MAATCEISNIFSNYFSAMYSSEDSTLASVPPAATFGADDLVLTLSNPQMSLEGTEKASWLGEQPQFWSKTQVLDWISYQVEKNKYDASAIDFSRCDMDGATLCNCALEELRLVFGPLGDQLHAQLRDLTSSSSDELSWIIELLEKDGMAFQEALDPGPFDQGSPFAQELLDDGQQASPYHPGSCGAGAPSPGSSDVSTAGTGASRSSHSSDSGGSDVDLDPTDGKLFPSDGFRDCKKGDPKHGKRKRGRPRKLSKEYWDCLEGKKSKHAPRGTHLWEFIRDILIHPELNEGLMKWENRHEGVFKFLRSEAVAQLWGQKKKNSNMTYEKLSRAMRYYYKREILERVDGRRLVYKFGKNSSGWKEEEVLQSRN
Procedure, shortened: as §1

CRX = CRX (Homo sapiens, UniProt O43186 1-299); settings: protein: recombinant; tags: N-terminal GST; dsDNA, one strand shown
CRX, sequence (O43186 whole entry): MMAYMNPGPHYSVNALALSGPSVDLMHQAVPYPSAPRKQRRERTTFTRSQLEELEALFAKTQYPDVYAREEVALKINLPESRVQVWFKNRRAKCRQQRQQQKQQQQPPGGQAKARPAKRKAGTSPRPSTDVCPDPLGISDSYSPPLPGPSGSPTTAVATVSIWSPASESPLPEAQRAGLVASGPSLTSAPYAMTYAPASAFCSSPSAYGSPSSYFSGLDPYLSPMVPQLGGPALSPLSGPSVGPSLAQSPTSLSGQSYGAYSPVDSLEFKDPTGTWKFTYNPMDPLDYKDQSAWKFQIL
Procedure, shortened: as §1

ETV1 = ETV1 (Homo sapiens, UniProt P50549 1-477); settings: protein: recombinant; tags: N-terminal GST; dsDNA, one strand shown
ETV1, sequence (P50549 whole entry): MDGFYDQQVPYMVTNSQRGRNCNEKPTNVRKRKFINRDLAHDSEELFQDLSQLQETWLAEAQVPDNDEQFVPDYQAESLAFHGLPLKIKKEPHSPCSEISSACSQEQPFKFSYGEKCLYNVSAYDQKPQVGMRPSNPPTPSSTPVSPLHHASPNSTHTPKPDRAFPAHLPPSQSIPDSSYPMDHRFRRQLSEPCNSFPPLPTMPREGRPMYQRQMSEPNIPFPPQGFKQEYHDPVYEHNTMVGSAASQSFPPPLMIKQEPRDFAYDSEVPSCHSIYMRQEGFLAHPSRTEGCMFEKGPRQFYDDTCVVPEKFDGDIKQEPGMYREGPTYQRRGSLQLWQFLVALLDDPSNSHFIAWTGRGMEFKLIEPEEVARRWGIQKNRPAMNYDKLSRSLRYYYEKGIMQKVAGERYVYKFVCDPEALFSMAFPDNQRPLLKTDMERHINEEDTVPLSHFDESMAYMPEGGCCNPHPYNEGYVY
Procedure, shortened: as §1

In the case of ACACTT, the binding signal (FLI1) was 1.63 fold enrichment (6-mer frequency, TF over GST control), the binding signal (ELK1) was 1.7 fold enrichment (6-mer frequency, TF over GST control) and the binding signal (GABPA) was 1.53 fold enrichment (6-mer frequency, TF over GST control). The binding signal (ERG) was 1.8 fold enrichment (6-mer frequency, TF over GST control), the binding signal (ELF1) was 1.69 fold enrichment (6-mer frequency, TF over GST control) and the binding signal (EHF) was 1.66 fold enrichment (6-mer frequency, TF over GST control). For the same sequence, the binding signal (SPI1) was 1.95 fold enrichment (6-mer frequency, TF over GST control), the binding signal (SPIB) was 1.67 fold enrichment (6-mer frequency, TF over GST control) and the binding signal (ELK3) was 1.74 fold enrichment (6-mer frequency, TF over GST control). For the same sequence, the binding signal (FEV) was 1.68 fold enrichment (6-mer frequency, TF over GST control), the binding signal (ETV5) was 1.67 fold enrichment (6-mer frequency, TF over GST control) and the binding signal (HSF1) was 1.11 fold enrichment (6-mer frequency, TF over GST control). The binding signal (SPIC) was 1.71 fold enrichment (6-mer frequency, TF over GST control), the binding signal (ELF4) was 1.55 fold enrichment (6-mer frequency, TF over GST control) and the binding signal (ELK4) was 1.49 fold enrichment (6-mer frequency, TF over GST control). The binding signal (ETV2) was 1.58 fold enrichment (6-mer frequency, TF over GST control), the binding signal (ELF3) was 1.66 fold enrichment (6-mer frequency, TF over GST control) and the binding signal (CRX) was 1.16 fold enrichment (6-mer frequency, TF over GST control). For the same sequence, the binding signal (ETV1) was 1.77 fold enrichment (6-mer frequency, TF over GST control).
